Sampled rows, rich in hits. Any-hit rate of the full collection: about 11%.
JMJD2A Tudor – inhibitors of human JMJD2A Tudor domain | O75164 | AlphaScreen JMJD2A-Tudor / H3K4me3 peptide binding | Potency, µM (series often up to 114 µM), without a hit: top-dose activity change, negative = inhibition, actives largely listed as inhibitors | 390,000 tested, 4.4% active | AID 504339; also: % is scaled to controls: 0 for no effect and ±100 for the full control effect; nearly all actives have a fitted effect of over 50% in size
G9a inh – G9a (human) methyltransferase inhibition. Q96KQ7. AID 504332. G9a H3K9 monomethylation, AlphaScreen, 2 h. 350,000 tested, 8.8% active. Potency, µM (highest dose often 102 µM), for inactives: at the highest dose activity, negative = inhibition, hits mostly inhibitors; also: % is scaled to controls: 0 for no effect and ±100 for the full control effect; nearly all actives have a fitted effect of over 75% in size
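AlphaScreen read-out: biotin-H3K9 peptide (500 nM) methylation by 20 nM enzyme with 20 uM SAM, 2 h at room temperature after 15 min compound preincubation; anti-monomethyl H3K9 antibody plus donor/acceptor beads, 10 min dark.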
L3MBTL1 inh – L3MBTL1 (human) inhibition; Q9Y468; AlphaScreen L3MBTL1–H3K9me1 peptide binding; Potency, µM (highest dose often 57.1 µM), for inactives: at the top dose activity, negative = inhibition, hits mostly inhibitors; 230,000 tested, 0.66% active; also: % is scaled to controls: 0 for no effect and ±100 for the full control effect; nearly all actives have a fitted effect of over 60% in size
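First, the protein-peptide complex forms for 30 min at room temperature (L3MBTL1 50 nM, biotinylated H3K9me1 peptide 75 nM). Next, compounds are pin-transferred and incubated 30 min. Finally, AlphaScreen beads are added and read after 30 min.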
HP1b chromo inh – HP1-beta chromodomain-methylated histone interaction inhibition; P83916; AlphaScreen HP1-beta / biotin-H3K9me3 peptide binding; Potency, µM (highest dose often 114 µM), without a hit: top-dose activity change, negative = inhibition, hits mostly inhibitors; 390,000 tested, 0.56% active; AID 540317; also: nearly all actives have a fitted effect of over 70% in size
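AlphaScreen: HP1-beta (50 nM) preformed 30 min with biotin-H3(1-18)K9me3 peptide (50 nM) in PBS pH 7.4, 0.01% Tween-20. Compound added for 30 min at RT, then streptavidin donor/nickel chelate acceptor beads (10 ug/mL) for 30 min.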
BAZ2B block – inhibitors of human BAZ2B bromodomain | Potency, µM (top dose mostly 114 µM), inactives show top-dose activity change, negative = inhibition, usual class: inhibitors | 360,000 tested, 4.4% active | AlphaScreen BAZ2B-H3K14Ac peptide displacement | Q9UIF8; also: % is scaled to controls: 0 for no effect and ±100 for the full control effect; nearly all actives have a fitted effect of over 60% in size
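Compounds, titrated to a top concentration of 110 uM, were incubated 30 min at room temperature with preformed BAZ2B/acetyl-K14 H3 peptide complex (50 nM each). Proximity signal was measured by AlphaScreen after 20 min with beads.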
* hit, by the source's call; u = inconclusive; x = no result given; ! = repeats disagree; [ ] = dose if it differs, or a comment. Calls follow the shape of the dose curve; as a rule, active = well fitted inhibition curve with a large enough effect; inconclusive = small, poorly fitted or top-dose-only effect; inactive = no such curve, though single readings can be large or run the other way. Potency is read from the fitted curve at half-maximal effect.

SMILES	JMJD2A Tudor	G9a inh	L3MBTL1 inh	HP1b chromo inh	BAZ2B block
CC(CNc1nc2ccccc2c2nc(-c3ccccc3)nn12)c1ccccc1 (centres undefined)	5.5%	-23.7%[59 µM]	x	36.3%	3.4%
O=C(NC(=S)Nc1ccc(N2CCOCC2)cc1)c1ccccc1	u	4.47µM*	-14.0%	u	u
Cc1sc(NC(=O)c2cccs2)c(C(N)=O)c1C	-20.8%	3.98µM*	1.7%	u	-6.2%
CCOC(=O)c1nnn(C(CC)C(=O)Nc2ccc(F)cc2)c1C(=O)OCC (centres undefined)	-8.2%	-3.0%[59 µM]	x	30.3%	-5.6%
Cc1ccc2c(Cl)c(Cc3ccccc3)c(=S)[nH]c2n1	31.6µM*	x	x	u	x
Cc1ccc(N=Cc2ccc(O)cc2O)cc1F	-20.7%	10µM*	-4.7%[11.4 µM]	18.3%	-35.1%
NC(=O)N/N=C/c1cn(-c2ccccc2)nc1-c1cccs1	-4.5%	-33.5%	-7.4%	18.2%	-31.7%
O=C(c1cnc2n(c1=O)CCS2)N(C1CCCCC1)C1CCCCC1	-7.5%	79.4µM*	-1.4%	40.1%	3.4%
Cc1ccc(C)c(S(=O)(=O)ON2C(=O)c3ccccc3C2=O)c1	u	7.94µM*	14.5%	31.6µM*	-6.0%
CCNC(=O)/C(C#N)=C/c1c(N2CCN(c3ccc(OC)cc3)CC2)nc2c(C)cccn2c1=O	20µM*	39.8µM*	x	u	35.5µM*
O=[S+]([O-])(c1c(F)cccc1F)N1CCN([S+](=O)([O-])c2cccc3nonc23)CC1	-13.7%	x	x	x	x
CCN(CC(=O)Nc1ccc2c(c1)OCCO2)CC(=O)Nc1ccccc1C(F)(F)F	5.01µM*	x	-7.4%	28.2µM*	x
COc1ccccc1-c1nc(C#N)c(N2CCN(C(c3ccccc3)c3ccccc3)CC2)o1	-27.1%	4.5%[2.33 µM]	x	-23.8%	u
CCn1c(O)c(/C=N/n2cnnc2)sc1=S	56.2µM*	17.8µM*	-3.3%	-21.0%	u
O=C(Nc1ccc2c(c1)N(C1CCCC1)C(=O)c1ccccc1S2)c1cccc(F)c1	-26.0%	-9.2%[59 µM]	x	34.4%	-7.3%
NC(=O)CC(NSc1ccccc1[N+](=O)[O-])C(=O)O (centres undefined)	35.5µM*	u	7.6%	-8.3%	u
COc1ccc(N2CCN(Cc3cc(=O)c(OCC(=O)NC4CCCC4)co3)CC2)cc1	-12.2%	56.2µM*	-1.1%	8.8%	8.7%
N#Cc1ccccc1COc1cccc2c1CCCC2O (centres undefined)	-12.9%	10.7%[2.33 µM]	x	73.0%	1.9%
COc1ccc(OC)c(-c2nnc3n2N=C(c2c(OC)cccc2OC)CS3)c1	-25.5%	x	x	x	x
COc1ccc(Nc2nc3ccc(OC)cc3s2)cc1	u	39.8µM*	-21.4%	-27.1%	56.2µM*
Cc1ccnc2nc(C(=O)Nc3nnc(CC(C)C)s3)nn12	44.7µM*	25.1µM*	x	17.3%	-35.2%
CCOC(=O)C1=C(C)N(c2ccc(OC)cc2)C(=O)/C1=C\c1cccs1	-30.8%	-7.1%[59 µM]	u	-3.3%	u
COc1ccc(Nc2oc(-c3ccc(COc4ccccc4C)o3)nc2C#N)cc1	-27.8%	u	x	25.4%	u
CC(=O)Nc1cccc(C(=O)OCC(=O)Nc2c(C)nn(-c3ccccc3)c2C)c1	-16.7%	39.8µM*	7.0%	15.5%	11.7%
Cc1ccc(S(=O)(=O)C2CCN(c3nc(-c4cccs4)nc4ccccc34)CC2)cc1	-23.8%	x	x	18.1%	x
SMILES	JMJD2A Tudor	G9a inh	L3MBTL1 inh	HP1b chromo inh	BAZ2B block
O=C(/C=C/c1ccc(O)c(O)c1)O[C@@H]1C[C@](O)(C(=O)O)C[C@@H](O)[C@H]1O	17.8µM*!	12.6µM*!	8.0%	32.6%	-2.5%
O=C(Nc1ccc2oc(-c3ccncc3)nc2c1)c1ccco1	-29.7%	39.8µM*	x	68.1%	u
O=C(C1CCCCC1)N(CCN1CCN(c2ccccc2CO)CC1)c1ccccn1	x	12.5%[59 µM]	x	x	x
Cc1ccccc1Cn1nnc2sc3c(c2c1=O)CCCC3	70.1%	110.7%[59 µM]	x	103.7%	97.0%
COc1ccc(-c2cc(C(C)=O)c(C)n2CCC(=O)Nc2ccc(C)c(Cl)c2)cc1	-3.8%	-9.9%[59 µM]	x	24.2%	0.0%
O=C(NC1CCCCC1)c1cc(-c2ccccn2)nc2ccccc12	-16.9%	50.1µM*	5.3%	14.8%	-14.3%
Cc1cc(/C=N/n2cnnc2)c(C)n1-c1ccc(OCc2ccc(F)cc2)cc1	56.2µM*	u	-16.5%	u	u
COc1cc(C(CCN2CCOCC2)c2c(OC)cc(OC)c3c2OC(=O)CC3c2ccc(N(C)C)cc2)cc(OC)c1OC (centres undefined)	28.2µM*	-9.4%[12.7 µM]	x	u	14.1µM*
Brc1ccc(Nc2c3c(nc4nncn24)CCC3)cc1	-12.9%	-6.8%[59 µM]	x	40.8%	5.5%
Cc1cc(CCNC=O)c(C)c2c1oc1ccccc12	-21.5%	x	x	12.2%	x
COc1ccccc1CNC(=O)c1ccc(CSc2nc3ccncc3n2Cc2cccc(F)c2)cc1	-14.9%	u	x	50.7%	-12.2%
Cc1cccc(-c2nc3ccccc3n3c(-c4ccccc4)c4c(=O)n(C)c(=O)n(C)c4c23)c1	2.7%	u	x	35.8%	-11.6%
COc1ccc(OCc2ccc(-c3nc(C#N)c(N4CCC(C(N)=O)CC4)o3)o2)cc1	u	-6.7%[59 µM]	x	14.3%	u
COc1ccc(-c2cc(C(F)(F)F)nc(SCC(=O)NCC(C)C)n2)cc1OC	1.7%	14.7%[59 µM]	x	52.2%	1.1%
Cn1cccc1/C=C1/SC(=S)N(CC(=O)O)C1=O	-23.6%	50.1µM*	x	8.7%	-33.1%
COc1ccccc1C(=O)NC(=S)N1CCc2ccccc21	u	44.7µM*	-4.1%[11.4 µM]	0.7%	-35.8%
COc1ccc(NC(=O)CSc2ncccc2C(=O)O)cc1OC	-10.1%	u	x	21.2%	56.2µM*
O=C(c1csnn1)N1CCC[C@@]2(CCN(c3ncccn3)C2)C1	x	2.4%[12.7 µM]	x	x	x
Cc1ccc(C)c(N2CCN(CCCNC(=O)CCC(=O)N3CCOc4ccc(Cl)cc43)CC2)c1	x	-6.9%	x	x	u
CCOC(=O)C1CCN(C(=O)C2CCN(c3nnc(C)c4c(C)n(-c5ccccc5)nc34)CC2)CC1	-17.2%	9.8%[59 µM]	x	66.9%	14.6%
Cc1ccc(C)c(OCCOCCn2c(-c3ccc(Br)cc3)nc3ccccc3c2=O)c1C	12.1%	0.1%[59 µM]	x	57.7%	13.1%
COc1ccc(N2C(=O)c3ccc(C(=O)Nc4ccccc4O)cc3C2=O)cc1	-29.7%	-23.4%	6.5%	10.9%	u
O=C(/C=C/c1ccccc1F)c1cccc([N+](=O)[O-])c1	u	28.2µM*	-0.5%	-1.8%	u
